Measurements as given in PubChem BioAssay (NCI).
The panel holds about 83,000 compounds, 20% with a hit somewhere; the sample as a whole holds those more often.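 Testing used 96-well plates and a 48-hour single-concentration exposure. Example: -40 means 40% of the starting cells died.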 A number with no mark means an inactive call. Calls of active or inactive are those of the source. The calls were made as follows: active = growth percent below 10; inactive = the rest.

System: MOLT-4 leukemia
Experiment: NCI-60 one-dose screen, 48 h (100 = growth as untreated, 0 = no growth, -100 = all killed)
Conditions: 10 µM unless noted

Row | SMILES | growth
1 | Cc1[nH]c(C(=O)Nc2ccccc2OCc2cccc(C(=O)NCCN)c2)c(Cl)c1Cl | 40.3%
2 | COc1cc2oc(-c3cccc(C(=O)Nc4ccc(Cl)cc4)c3)cc(=O)c2c(OC)c1OC | 36.1%
3 | O=C(Nc1nc2ccc(S(=O)(=O)Nc3ccc(C4(C(F)(F)F)CC4)cc3)cc2[nH]1)c1cnccn1 | 38.7%
4 | CCCCCCCCCCN=C(N)N=C(N)N | 30.8%
5 | CC(C)NC(=O)N1C(=O)CCC1NNC(=O)c1ccc([N+](=O)[O-])cc1 (stereo not given) | 98.7%
6 | N#Cc1cc(-c2nc3ccccc3s2)c(=O)n(NS(=O)(=O)c2ccc(Cl)cc2)c1N | 107%
7 | O=C1c2ccccc2-c2c1c1c(NCCCO)nc3ccccc3c1n2Cc1ccccc1 | 16.9%
8 | COC(=O)N[C@H]1CCc2cc(OC)c(OC)c(OC)c2-c2ccc(SC)c(=O)cc21 | 9.69% (active)
9 | COc1nccnn1 | 106%
10 | Cc1ccc(C(=O)Nc2ccccc2C(=O)N/N=C(\c2ccccc2)c2ccccn2)cc1 | 15.8%
11 | CCCCN(CCCC)CCc1c(C)cc(C)c(CCN(CCCC)CCCC)c1O | 16.2%
12 | Nc1cc(N)c2cccnc2c1O | 5.9% (active)
13 | CN1CCCC1=Nc1ccccc1 | 101%
14 | COc1ccc(CNC(=O)COc2ccc(/C=N/Nc3nc4ccccc4s3)cc2)cc1 | 76.5%
15 | O=C1OC(=O)C2C1CC=CC2c1ccccc1 (stereo not given) | 90.6%
16 | COc1ccc(CC(C)=C(c2ccc(OCCN(C)C)cc2)c2ccc(OCCN(C)C)cc2)cc1 | 64.6%
17 | O=C(N=Nc1c(O)[nH]c2ccc(F)cc12)c1cc2ccccc2[nH]1 | 99.2%
18 | O=S(=O)(NCCNc1nccc(-c2c(-c3cccc(F)c3)nc3occn23)n1)c1cccc2ccccc12 | 26.3%
19 | O=S(=O)(c1ccc(N/N=C\c2ccccc2)cc1)c1ccc(N/N=C/c2ccccc2)cc1 | 82.4%
20 | CCOc1ccc(/C=N/Nc2cc(C)nc3ccc(Cl)cc23)cc1 | -30.5% (active)
21 | CC(C)Cc1ccc(C(C)C(=O)NCc2c[nH]c3ccc(Cl)cc23)cc1 (stereo not given) | 65.6%
22 | COc1ccccc1OCC(=O)N1CCCCCC1 | 86.9%
23 | Nc1nc(SN=Nc2ccc(S(N)(=O)=O)cc2)c2[nH]cnc2n1 | -1.6% (active)
24 | COc1ccc(C2CC(n3nnnc3-c3ccccc3)=NN2)cc1 (stereo not given) | 50.3%
25 | CC(c1ccccc1)n1ccnc1CO (stereo not given) | 107%
